Results reported in ChEMBL document CHEMBL3988442, “University of Dundee, Small-Polar-MMV Screening Library” (2021).
For part of these data: Results with a measured potency or affinity are listed apart.

What was measured:
Design in all cases: scale not given: direction of the effect not stated beside the values
[1] = target: Protein translocase subunit SecA (Escherichia coli (strain K12)) (UniProt P10408); test: Assay to Identify E. coli SecA ATPase Inhibitors; type: functional; details: 30 µM
[2] = target: T1, Ubiquitin-activating enzyme e1, putative (Leishmania donovani (strain BPK282A1)) (UniProt E9BSI1); test: Leishmania donovani Ubiquitin Activating Enzyme (LdE1); type: functional; details: 30 µM
T1 sequence (whole entry): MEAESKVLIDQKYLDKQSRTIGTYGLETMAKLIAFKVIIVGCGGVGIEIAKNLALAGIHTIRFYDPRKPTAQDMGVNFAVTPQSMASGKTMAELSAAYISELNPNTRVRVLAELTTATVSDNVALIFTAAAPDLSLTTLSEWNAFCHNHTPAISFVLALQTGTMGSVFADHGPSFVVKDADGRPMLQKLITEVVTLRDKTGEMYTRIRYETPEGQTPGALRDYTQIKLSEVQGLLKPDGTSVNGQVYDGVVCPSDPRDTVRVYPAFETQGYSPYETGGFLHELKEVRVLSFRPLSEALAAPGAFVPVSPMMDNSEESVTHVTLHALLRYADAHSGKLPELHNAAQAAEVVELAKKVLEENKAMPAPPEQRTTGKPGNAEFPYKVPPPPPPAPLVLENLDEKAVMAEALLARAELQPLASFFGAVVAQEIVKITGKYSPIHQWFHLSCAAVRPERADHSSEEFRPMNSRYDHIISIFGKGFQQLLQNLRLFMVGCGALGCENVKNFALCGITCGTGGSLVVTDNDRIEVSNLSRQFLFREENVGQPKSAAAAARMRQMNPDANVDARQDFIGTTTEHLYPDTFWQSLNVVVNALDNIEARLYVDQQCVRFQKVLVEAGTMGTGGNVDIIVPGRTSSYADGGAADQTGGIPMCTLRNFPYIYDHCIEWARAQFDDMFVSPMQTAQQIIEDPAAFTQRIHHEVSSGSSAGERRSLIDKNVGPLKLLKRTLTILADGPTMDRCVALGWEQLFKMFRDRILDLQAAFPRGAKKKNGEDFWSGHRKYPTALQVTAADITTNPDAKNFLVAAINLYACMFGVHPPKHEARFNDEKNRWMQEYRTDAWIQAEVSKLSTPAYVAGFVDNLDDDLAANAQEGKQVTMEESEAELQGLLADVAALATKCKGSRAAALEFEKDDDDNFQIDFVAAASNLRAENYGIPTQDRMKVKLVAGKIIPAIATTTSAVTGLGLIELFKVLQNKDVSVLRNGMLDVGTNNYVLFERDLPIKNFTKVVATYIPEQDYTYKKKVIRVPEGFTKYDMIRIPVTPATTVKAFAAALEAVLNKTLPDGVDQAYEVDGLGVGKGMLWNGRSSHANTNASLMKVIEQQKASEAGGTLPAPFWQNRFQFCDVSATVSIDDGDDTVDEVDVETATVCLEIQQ

[3] = target: Sialic acid-binding Ig-like lectin 9 (Homo sapiens) (UniProt Q9Y336); test: Hs-Siglec9 ALPHAscreen SOP 20170721; details: 10 µM
Trypanosoma cruzi = test: Trypanosoma cruzi phosphomannomutase and mannose-1-phosphate guanylyltransferase assay; type: functional; details: 10 µM
[4] = target: T2, Arginase-2, mitochondrial (Homo sapiens) (UniProt P78540); test: in vitro enzyme assay to detect the production of urea directly proportional to the activity of Arginase II; type: functional; details: 33.3 µM; note: in the data most compounds retested in dose-response had high values
T2 sequence (whole entry): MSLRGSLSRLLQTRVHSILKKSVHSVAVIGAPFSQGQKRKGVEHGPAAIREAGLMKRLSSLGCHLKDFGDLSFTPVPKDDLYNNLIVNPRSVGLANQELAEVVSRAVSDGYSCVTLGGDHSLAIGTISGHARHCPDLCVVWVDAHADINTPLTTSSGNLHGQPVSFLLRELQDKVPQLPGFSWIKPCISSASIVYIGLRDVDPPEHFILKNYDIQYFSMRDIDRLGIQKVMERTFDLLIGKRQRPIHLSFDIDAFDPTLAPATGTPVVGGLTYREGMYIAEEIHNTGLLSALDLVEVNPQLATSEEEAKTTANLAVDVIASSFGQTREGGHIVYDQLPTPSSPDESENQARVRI

[5] = target: T3, Proteasome subunit beta (Trypanosoma cruzi) (UniProt O96673); test: Trypanosoma cruzi proteasome chymotrypsin-like activity (TcProtChymo) assay.; note: in the data most compounds retested in dose-response had high values; type: functional; details: 9.37 µM
T3 sequence (whole entry): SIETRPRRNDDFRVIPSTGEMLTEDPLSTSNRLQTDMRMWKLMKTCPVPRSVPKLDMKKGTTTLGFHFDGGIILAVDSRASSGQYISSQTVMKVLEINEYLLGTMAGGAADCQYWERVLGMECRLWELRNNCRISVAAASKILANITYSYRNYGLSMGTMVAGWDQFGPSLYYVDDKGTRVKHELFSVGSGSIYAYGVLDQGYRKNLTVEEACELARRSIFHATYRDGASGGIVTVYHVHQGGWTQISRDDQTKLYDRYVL

Homo sapiens = organism: Homo sapiens; test: To identify inhibition of the IFN signalling (Jak-Stat) pathway via expression of an eGFP reporter gene under the control of an IFN-stimulated response element (ISRE) containing MxA promoter.; type: functional; details: 30 µM
[6] = target: T4, Tyrosyl-tRNA synthetase, putative (Trypanosoma cruzi (strain CL Brener)) (UniProt Q4DSP6); test: Trypanosoma cruzi tyrosyl tRNA synthetase (TcYRS) _High Tyrosine SOP; type: functional; details: 30 µM; note: in the data most compounds retested in dose-response had high values
T4 sequence (whole entry): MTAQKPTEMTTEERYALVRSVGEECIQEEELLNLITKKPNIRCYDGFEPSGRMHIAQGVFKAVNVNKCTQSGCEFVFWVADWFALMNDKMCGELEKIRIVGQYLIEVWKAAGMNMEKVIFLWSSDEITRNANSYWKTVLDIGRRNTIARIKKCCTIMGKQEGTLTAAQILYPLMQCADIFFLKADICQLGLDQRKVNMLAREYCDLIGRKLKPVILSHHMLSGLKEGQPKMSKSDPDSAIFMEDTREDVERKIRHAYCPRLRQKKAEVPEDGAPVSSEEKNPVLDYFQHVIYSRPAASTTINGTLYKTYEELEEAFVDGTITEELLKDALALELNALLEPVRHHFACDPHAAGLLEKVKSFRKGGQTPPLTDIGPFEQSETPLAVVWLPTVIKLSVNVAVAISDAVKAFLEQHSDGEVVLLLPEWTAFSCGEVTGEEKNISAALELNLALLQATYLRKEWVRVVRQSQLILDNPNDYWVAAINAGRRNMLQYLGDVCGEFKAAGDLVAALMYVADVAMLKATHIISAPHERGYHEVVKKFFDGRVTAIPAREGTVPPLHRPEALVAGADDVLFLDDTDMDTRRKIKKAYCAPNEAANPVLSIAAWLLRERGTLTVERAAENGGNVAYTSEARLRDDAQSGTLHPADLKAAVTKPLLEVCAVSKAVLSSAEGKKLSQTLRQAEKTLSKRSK

[7] = target: T4, Tyrosyl-tRNA synthetase, putative (Trypanosoma cruzi (strain CL Brener)); test: Trypanosoma cruzi tyrosyl tRNA synthetase (TcYRS) SOP; type: functional; details: 30 µM
[8] = target: Chromo domain-containing protein 1 (Saccharomyces cerevisiae (strain ATCC 204508 / S288c) (Baker's yeast)) (UniProt P32657); test: ScCHD-1 Enzyme Inhibition Assay; type: functional; details: 30 µM; note: in the data most compounds retested in dose-response had high values
Sequence of Chromo domain-containing protein 1 (Saccharomyces cerevisiae (strain ATCC 204508 / S288c) (Baker's yeast)) (P32657 whole entry, the tested form may be a part): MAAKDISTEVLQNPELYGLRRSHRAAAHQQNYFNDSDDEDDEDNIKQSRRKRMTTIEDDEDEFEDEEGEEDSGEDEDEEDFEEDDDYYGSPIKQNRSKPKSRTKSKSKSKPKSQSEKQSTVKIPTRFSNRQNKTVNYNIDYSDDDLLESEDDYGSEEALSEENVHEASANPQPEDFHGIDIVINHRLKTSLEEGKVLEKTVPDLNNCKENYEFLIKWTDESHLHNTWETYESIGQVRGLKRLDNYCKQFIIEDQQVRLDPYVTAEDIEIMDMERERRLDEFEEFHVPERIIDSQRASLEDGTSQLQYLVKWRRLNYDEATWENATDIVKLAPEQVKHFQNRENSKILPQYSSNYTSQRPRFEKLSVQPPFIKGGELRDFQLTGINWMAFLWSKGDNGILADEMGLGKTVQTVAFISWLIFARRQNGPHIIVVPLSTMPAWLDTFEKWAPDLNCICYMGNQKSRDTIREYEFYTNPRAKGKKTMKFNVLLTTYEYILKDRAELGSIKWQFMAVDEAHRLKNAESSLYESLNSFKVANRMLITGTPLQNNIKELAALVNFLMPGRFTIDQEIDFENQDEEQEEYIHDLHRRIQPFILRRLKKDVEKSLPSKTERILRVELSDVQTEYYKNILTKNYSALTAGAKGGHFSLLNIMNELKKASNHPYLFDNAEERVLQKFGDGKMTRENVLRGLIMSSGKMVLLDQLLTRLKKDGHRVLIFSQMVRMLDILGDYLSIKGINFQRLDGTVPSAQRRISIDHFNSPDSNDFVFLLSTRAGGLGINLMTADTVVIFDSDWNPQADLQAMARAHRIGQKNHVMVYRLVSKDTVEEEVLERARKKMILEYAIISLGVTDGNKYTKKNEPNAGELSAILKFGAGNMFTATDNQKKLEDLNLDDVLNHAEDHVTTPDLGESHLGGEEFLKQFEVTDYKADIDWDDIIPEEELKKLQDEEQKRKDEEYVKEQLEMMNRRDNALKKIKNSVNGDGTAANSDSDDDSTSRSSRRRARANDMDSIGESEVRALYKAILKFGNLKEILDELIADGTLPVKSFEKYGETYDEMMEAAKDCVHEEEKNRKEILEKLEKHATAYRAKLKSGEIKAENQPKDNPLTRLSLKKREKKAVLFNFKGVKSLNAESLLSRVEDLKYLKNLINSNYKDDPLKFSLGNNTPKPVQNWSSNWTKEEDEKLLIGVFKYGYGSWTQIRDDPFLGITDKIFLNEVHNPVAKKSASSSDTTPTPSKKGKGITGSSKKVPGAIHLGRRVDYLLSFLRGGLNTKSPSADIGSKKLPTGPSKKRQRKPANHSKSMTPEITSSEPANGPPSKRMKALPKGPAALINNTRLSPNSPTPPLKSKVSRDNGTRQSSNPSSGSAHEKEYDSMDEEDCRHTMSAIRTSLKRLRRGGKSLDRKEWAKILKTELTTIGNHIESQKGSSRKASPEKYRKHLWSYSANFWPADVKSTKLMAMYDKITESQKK

Sequence of Protein translocase subunit SecA (Escherichia coli (strain K12)) (P10408 whole entry): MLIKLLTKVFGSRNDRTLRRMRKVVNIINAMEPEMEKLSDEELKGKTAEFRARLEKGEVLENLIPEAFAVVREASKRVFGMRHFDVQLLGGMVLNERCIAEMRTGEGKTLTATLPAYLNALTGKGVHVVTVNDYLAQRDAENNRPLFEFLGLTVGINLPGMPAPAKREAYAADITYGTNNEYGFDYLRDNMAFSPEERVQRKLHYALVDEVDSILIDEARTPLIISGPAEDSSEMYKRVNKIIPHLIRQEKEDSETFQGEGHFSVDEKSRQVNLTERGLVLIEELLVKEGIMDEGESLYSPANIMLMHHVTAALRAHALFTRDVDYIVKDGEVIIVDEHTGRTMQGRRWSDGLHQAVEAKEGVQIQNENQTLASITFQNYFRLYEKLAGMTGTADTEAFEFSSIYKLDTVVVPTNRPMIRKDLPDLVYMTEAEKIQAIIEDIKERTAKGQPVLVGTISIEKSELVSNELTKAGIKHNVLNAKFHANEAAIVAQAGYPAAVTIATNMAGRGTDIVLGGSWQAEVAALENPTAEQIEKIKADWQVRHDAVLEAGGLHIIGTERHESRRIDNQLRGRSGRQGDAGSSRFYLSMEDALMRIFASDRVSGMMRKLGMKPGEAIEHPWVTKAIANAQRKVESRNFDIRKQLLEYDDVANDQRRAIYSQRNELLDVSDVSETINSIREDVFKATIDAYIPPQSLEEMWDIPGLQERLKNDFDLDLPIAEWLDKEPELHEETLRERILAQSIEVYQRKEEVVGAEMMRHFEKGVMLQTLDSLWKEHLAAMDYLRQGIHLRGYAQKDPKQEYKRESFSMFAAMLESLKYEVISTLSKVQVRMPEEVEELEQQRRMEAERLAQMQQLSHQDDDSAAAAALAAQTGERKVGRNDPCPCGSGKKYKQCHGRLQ
Sequence of Sialic acid-binding Ig-like lectin 9 (Homo sapiens) (Q9Y336 whole entry): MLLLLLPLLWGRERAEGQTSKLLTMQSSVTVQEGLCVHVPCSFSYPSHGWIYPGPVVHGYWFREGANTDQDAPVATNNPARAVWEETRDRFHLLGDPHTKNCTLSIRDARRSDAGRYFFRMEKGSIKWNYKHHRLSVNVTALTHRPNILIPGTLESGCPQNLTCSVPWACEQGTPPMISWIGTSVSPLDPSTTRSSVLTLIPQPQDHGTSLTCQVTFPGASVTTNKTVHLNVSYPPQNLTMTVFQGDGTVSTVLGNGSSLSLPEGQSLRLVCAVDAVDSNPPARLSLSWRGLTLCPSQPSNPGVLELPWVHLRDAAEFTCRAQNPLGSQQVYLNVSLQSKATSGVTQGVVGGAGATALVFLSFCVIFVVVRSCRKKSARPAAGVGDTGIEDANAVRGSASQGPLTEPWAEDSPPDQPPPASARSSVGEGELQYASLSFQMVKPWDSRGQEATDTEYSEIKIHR

Row | SMILES | Percent Effect [1] | Percent Effect [2] | Percent Effect [3] | Percent Effect (Trypanosoma cruzi) | Percent Effect [4] | Percent Effect [5] | Percent Effect (Homo sapiens) | Percent Effect [6] | Percent Effect [7] | Percent Effect [8]
1 | CC(C)N1CC(C(=O)NCc2ccnc(-n3cccn3)c2)CC1=O (stereo not given) | -1.72% | 12.8% | -8.26% | 0.469% | 8.2% | 3.33% | 25.3% | 5.26% | 13.2% | -3.04%
2 | Cn1cc(C(=O)N2CCCC(n3cccn3)C2)c2ccccc21 (stereo not given) | -1.25% | 8% | -2.42% | -5.62% | 7.09% | 3.65% | 9.06% | 2.63% | 5.13% | -11.9%
3 | CC1CN(CC(=O)NC2CCCC2)CCN1c1ccc2nncn2n1 (stereo not given) | -1.74% | 12.8% | 1.41% | 0.0939% | 4.1% | 15.8% | 12.2% | 7.18% | 20.5% | -1.24%
4 | Cc1cnn(C(C)C2CC2)c1NC(=O)c1ccncc1 (stereo not given) | -9.84% | -5.41% | -2.58% | -1.26% | 1.75% | 5.82% | -1.9% | -1.6% | 0% | -0.204%
5 | CC(C)c1nc(C2CCCN(Cc3nnc(C4CC4)o3)C2)no1 (stereo not given) | 3.18% | -2.67% | 5.21% | 0% | 4.88% | 0.933% | 4.85% | -1.58% | -2.56% | -1.26%
6 | Nc1cc(CCC2CN(Cc3ccc(C(=O)O)cc3)CCO2)ccn1 (stereo not given) | -3.81% | 9.33% | -7.05% | -5.72% | -1.77% | 13% | 12.6% | -1.06% | 2.5% | -22%
7 | CS(=O)(=O)NCc1ncn2c1CN(C(=O)CC1CCCC1)CCC2 | -1.59% | -1.3% | -3.12% | -4.77% | -0.81% | 2.91% | 12.6% | 1.58% | -2.56% | -0.829%
8 | Cc1[nH]c(=O)c(C#N)cc1C(=O)N1C[C@@H](CN2CCCC2)C[C@H](CO)C1 | -6.79% | -8.11% | -1.68% | -2.81% | 3.85% | -5.82% | 21.2% | -0.532% | -2.44% | 2.93%
9 | O=S(=O)(c1ccccc1Cl)N1CCc2nc(C3CCNCC3)ncc2C1 | -4.22% | 1.33% | 8.22% | 3.75% | -1.33% | 12.2% | 34.8% | 6.35% | 12.5% | -26.2%
